Data on 39 compounds can be found in PubChem BioAssay (NCATS).

Inconclusive results are not listed. Where a call stands in place of a potency, no number is given. Calls of active or inactive are those of the source. Calls come from the whole dose curve; as a rule, active = well fitted inhibition curve with a large enough effect; inconclusive = small, poorly fitted or top-dose-only effect; inactive = flat fitted curve, though single readings scatter.

Sequence of Calcium and integrin-binding protein 1 (Homo sapiens) (Q99828 whole entry, looked up): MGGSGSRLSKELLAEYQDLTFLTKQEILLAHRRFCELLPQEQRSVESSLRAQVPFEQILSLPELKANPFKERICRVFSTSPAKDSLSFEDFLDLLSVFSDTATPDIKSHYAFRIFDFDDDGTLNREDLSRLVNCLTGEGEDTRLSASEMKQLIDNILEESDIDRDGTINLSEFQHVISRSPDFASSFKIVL

This assay has as its target Calcium and integrin-binding protein 1 (Homo sapiens) (UniProt Q99828). As to the kind of experiment: Primary qHTS for Identification of Calcium Integrin Binding Protein 1 (CIB1) Competitor (AID 1508620).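 Note: GST tagged CIB1 binding a fluorescein labelled alphaIIb integrin peptide tracer; top concentration of the series differs between compounds.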 As to conditions: CIB1-GST / FITC-alphaIIb peptide fluorescence polarization; series mostly up to 114 µM. In outline: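 CIB1-GST (1 uM final) and compound incubated 15 min at room temperature before adding FITC-alphaIIb peptide tracer (100 nM final). Competition for binding read by fluorescence polarization (ex 480, em 540) after another 15 min at room temperature.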
(In general: Quantitative high-throughput screening tests each substance at several concentrations.)
Consider `Cc1cnc(-c2ccccc2C2COC2)nc1NCC1CCN(c2cccnc2)CC1`, for which the Potency result is “inactive”.
Under `COc1ccc(C2Nc3ccccc3C(=O)N2Cc2ccco2)cc1COc1c(C(C)C)cccc1C(C)C` (centres undefined) stands “inactive”.
Under `COc1ccccc1CNC(=O)Nc1nnc(-c2ccncc2)s1` stands “inactive”; under `O=C(c1cc2sccc2n1Cc1ccccc1)N(CCc1ccc(O)c(O)c1)Cc1ccccc1`, “inactive”; under `O=C(Nc1nnc(-c2ccncc2)s1)Nc1ccc(Cl)cc1Cl`, “inactive”.
As for `Cc1cnc(-c2ccccc2C(C)C)nc1NCC1CN(c2cccnc2)C1`, the entry is “inactive”; as for `COc1ccc(C[C@@H](NS(=O)(=O)c2ccc(C(=O)O)cc2)C(=O)O)cc1`, “inactive”; as for `Cc1cc(-c2nc(Nc3ccc(F)c(F)c3)c3ccccc3n2)ccn1`, “inactive”.
For the compound `COc1cc(O)c(C(CC(=O)N2CCCC(C(=O)N3CCCCC3)C2)c2ccc3c(c2)OCO3)c(OC)c1` (centres undefined), the Potency entry was “inactive”.
Regarding `O=C1CCc2cc(S(=O)(=O)Nc3cccc4ccccc34)ccc2N1`, the Potency entry was “inactive”.
Turning to `COc1ccc(-c2c(NC(C)=O)sc3c2CCNC3)cc1`, the Potency result was “inactive”.
Under `CC(C)(C)NC(=O)Nc1nnc(-c2ccncc2)s1` stands “inactive”; under `C/C(=C\c1cccc(C(F)(F)F)c1)C1Nc2cccc3cccc(c23)N1`, “inactive”.
For `Cc1cnc(-c2ccccc2C(C)C)nc1NCc1ccc(C(N)=O)cc1`, the Potency entry was “inactive”.
Take `Cc1cc(-c2nnc3n2CCCCCC3)c(C)n1-c1ccccc1`: the Potency result was “inactive”.
As for `Cc1ccc(OCCn2c(CCNC(=O)c3cccc4[nH]ccc34)nc3ccccc32)cc1`, the entry is “inactive”; as for `Cc1cc2c(s1)c(C#N)c(C(=O)NCc1ccccc1F)n2C`, “inactive”.
Under `N#Cc1c(-c2ccccc2C(F)(F)F)nc2ccccc2c1NCc1ccc(-c2cccnc2)cc1` stands “inactive”; under `O=C(NC1CCCc2c1cnn2-c1ccc(F)cc1F)c1ccc(C(=O)c2ccccc2)cc1` (centres undefined), “inactive”; under `O=S1(=O)N=C(Oc2ccccc2C(F)(F)F)c2ccccc21`, “inactive”.
For `Clc1ccc(CSc2nc3ncc(Br)cc3[nH]2)cc1Cl`, the Potency result is “inactive”.
Under `COc1ccc(CN(Cc2ccccc2)C(=O)c2ccc(OC)cc2O)cc1` stands “inactive”; under `O=C1Nc2cc(Cl)ccc2/C1=C\c1cc(Cl)c(O)c(Cl)c1`, “inactive”.
Under `CN(C)C1CCN(Cc2cc(COCc3ccccc3)c3cccnc3c2O)C1` (centres undefined) stands “inactive”.
Under `O=C1CCc2cc(S(=O)(=O)Nc3ccc(F)cc3)ccc2N1` stands “inactive”; under `CC(=O)c1ccc(N2CCN(S(=O)(=O)c3ccc4c(c3)CCCN4C(C)=O)CC2)cc1`, “inactive”.
Take `COc1cc(O)c(C(CC(=O)N2C[C@H](C)C[C@H](C)C2)c2ccc3c(c2)OCO3)c(OC)c1` (some centres undefined): the Potency entry is “inactive”.
As for `O=C(Nc1nnc(-c2ccncc2)s1)NC12CC3CC(CC(C3)C1)C2`, the entry is “inactive”; as for `Fc1ccc(-c2ccc(CNc3nc(-c4ccccc4C(F)(F)F)nc4ccccc34)cc2)cc1`, “inactive”.
Turning to `Cc1cccc(OC2=NS(=O)(=O)c3ccccc32)c1`, the Potency result was “inactive”.
Take `COc1ccc(C2c3c(N)nc(CCCc4ccccc4)nc3Oc3ccc4ccccc4c32)cc1OC` (centres undefined): the Potency result was “inactive”.
With `FC(F)(F)c1cccc(CSc2nc3ncc(Br)cc3[nH]2)c1`, the Potency result is “inactive”.
As to `O=C(c1ccc2c(c1)ncn2-c1ccccc1)N1CCCCC1`, the Potency result was “inactive”.
For the compound `C#CCOc1ccc(-c2no[n+]([O-])c2C#N)cc1`, the Potency entry was “inactive”.
Under `N#Cc1ccc(Nc2ncc(-c3cccc4ccccc34)o2)cc1` stands “inactive”; under `O=C(O)Cc1cc(F)c(S(=O)(=O)N2CCN(S(=O)(=O)c3ccc4c(c3)OCCO4)CC2)cc1F`, “inactive”.
Under `CCOC(=O)C1CCN(C(=O)C(C)(C)NC(=O)Nc2cccc(C(=O)OC)c2)CC1` stands “inactive”; under `Cc1cc(C)nc(NC(=S)N2CCN(c3ccc(C(=O)O)cc3)CC2)c1`, “inactive”.
On to `COc1nccc(-c2nc(Nc3ccc(F)c(F)c3)c3ccccc3n2)c1Cl`, for which the Potency entry is “inactive”.
